Numbering of substitutions follows the chain as printed. Whole data set: some 5,800 sequences, median “enrichment r” near 0.54, cut for the highest 2% near 16. The entries come from a sample that favours the highest values as a whole.
B1: chr5:136977529:136977630:-|3pUTR|ENSG00000152377|msi1|FALSE|unique (ssRNA)
RNA: GGGAGUUCUACAGUCCGACGAUCACAAGCCAUCUCUUUCAUUUCUGCUUGAAGCCCCUUGGCUGCAGCAAUCCUGUCUGCCAUAGGUUUCUUCCUUCCUUACCUACUCAAGGGCUUUUUCUAAGGCAUGCACACAUAUCUCCUCAACAGAGGAUUGAGCAUCA
B2: chr12:100625254:100625355:+|3pUTR|ENSG00000139354|unk|total|mutant (ssRNA)
RNA: GGGAGUUCUACAGUCCGACGAUCAUAUGUAUUAAAUAUGGAGUUCAUAUACCUGCUAAUAUCAACGGUGGUGCUCUUACUAUCCGUUAAUUGCAUUUUGGUUAAAAAAAAAAAAGCAACAGUUUGGCACUUGUCCUACAAAAGCAACAGAGGAUUGAGCAUCA
B3: chr3:48857559:48857660:-|3pUTR|ENSG00000178537|unk|total|mutant (ssRNA)
RNA: GGGAGUUCUACAGUCCGACGAUCGGCUGAAGGCUGCUCAAGUUCACUUCUGGAUGCUGGAAGCUGUCGUUGAGGAGAAGGAGCCGUAAGCAGAACUAAGCAGUCUUGGAGGGCAAGGGGAGGGGAAUGGUGAGAUCCGAGCCCCAACAGAGGAUUGAGCAUCA
B4: chr2:20282997:20283108:-|CDS|ENSG00000055917|unk|total|mutant (ssRNA)
RNA: GGGAGUUCUACAGUCCGACGAUCACUAAUCUGCAAUCUAAUUCAUUUUAUGGAAGCAGUUCUUUGACUAACCGCUCCCAGAGCCGUUCUUUAUUUUCUCAUGGACCUGGUCAACCUGGAAGUACAUCUCUUGGCUUUGGAAGUCAACAGAGGAUUGAGCAUCA
B5: chr17:10306458:10306629:-|CDS|ENSG00000006788|control|control|control (ssRNA)
RNA: GGGAGUUCUACAGUCCGACGAUCCCACCUGGAGCGGAUGAAGAAGAACCUGGAGCAGACGGUGAAGGACCUGCAGCACCGUCUAGAUGAGGCUGAACAACUGGCGCUGAAGGGCGGGAAGAAGCAGAUCCAGAAACUGGAGAACAACAGAGGAUUGAGCAUCA
B6: chr17:57972098:57972209:-|3pUTR|ENSG00000136451|unk|total|mutant (ssRNA)
RNA: GGGAGUUCUACAGUCCGACGAUCCCCGAAUGUGGUUGUCAGAACCCUGAAAGUAUCCGUUCUAAAAAAAAAAAGAUAUAUACCCGAAGUAAUUGUUUUAUCAAUUCAUUGUAUAAUAAACAGGAGUGAGACUUCAUUGUAUGACAACAGAGGAUUGAGCAUCA
B7: ENSG00000186472:stop:overlap|stop_codon|ENSG00000186472|stop_codon|NA|stop_codon (ssRNA)
RNA: GGGAGUUCUACAGUCCGACGAUCUUUCUUGUAAAUGGAAAUUUUAUCAUGUGUAUAGAUUCUGUAGCAUGCUUUUCUUUAUUUAGUUUUACUUUAUUCCUUUAUUGUUCUGUUUCUUGAUUGUUUGCUUGAUUUGUUUGGUGUCAACAGAGGAUUGAGCAUCA
B8: ENSG00000136451:be:win_3801|3pUTR|ENSG00000136451|bound_else_gene|NA|bound_elsewhere_windowed (ssRNA)
RNA: GGGAGUUCUACAGUCCGACGAUCACCCCUAAGCUAGAAUGUGGUUGUCAGAACCCUGAAAGUAUUAGUUCUAAAAAAAAAAAGAUAUAUACUAGAAGUAAUUGUUUUAUCAAUUCAUUGUAUAAUAAACAGGAGUGAGACUUCCAACAGAGGAUUGAGCAUCA
B9: chr1:67413009:67413110:-|3pUTR|ENSG00000142864|unk|FALSE|unique (ssRNA)
RNA: GGGAGUUCUACAGUCCGACGAUCCUGAAUUUUAUCUGUUUUAAAAAUGAACUUCUCCCGCUACACAGAAGUAACAAAUAUGGUAGUCAGUUUUGUAUUUAGAAAUGUAUUGGUAGCAGGGAUGUUUUCAUAAUUUUCAGAGAUCAACAGAGGAUUGAGCAUCA
B10: chr18:2804133:2804242:+|3pUTR|ENSG00000101596|unk|FALSE|unique (ssRNA)
RNA: GGGAGUUCUACAGUCCGACGAUCGGUUAAAGAGAAAUGACUUUUUAGGAACUAGACUUGAACGUAUAAUUAAUAUGUGGAACUAGUUUGCUUUUAUAAUUCAUUGUAUCAAGAAGGAGUCAUGUUUUAAAUCCAAGGCAUUGACAACAGAGGAUUGAGCAUCA
B11: chr7:152122106:152122213:+|3pUTR|ENSG00000178234|unk|total|mutant (ssRNA)
RNA: GGGAGUUCUACAGUCCGACGAUCAGUGGUUUUUAUCUGAUCAGGAACUUGUCAUGAUUUCCUUUCUCCGACUUCACCGGAGACCGUGCUUUAAAAAAAAAAAAAACUUCUAUUAUUUGUUCCGUAUGUUGUAAGCCGAUCAUUCAACAGAGGAUUGAGCAUCA
B12: chr1:67413009:67413110:-|3pUTR|ENSG00000142864|unk|total|mutant (ssRNA)
RNA: B9 RNA with U83C, A84C, U99C, A100C, U113C, A114C
B13: ENSG00000136451:be:win_3751|3pUTR|ENSG00000136451|bound_else_gene|NA|bound_elsewhere_windowed (ssRNA)
RNA: GGGAGUUCUACAGUCCGACGAUCCUCCACAGUGGUCCAAGGAGCAGUCCUCAGUGGGGGCAGGUGUGGGCCCUACCCCUAAGCUAGAAUGUGGUUGUCAGAACCCUGAAAGUAUUAGUUCUAAAAAAAAAAAGAUAUAUACUACAACAGAGGAUUGAGCAUCA
B14: chr8:72021249:72022905:-|three_prime_utr|ENSG00000104321|control|control|control (ssRNA)
RNA: GGGAGUUCUACAGUCCGACGAUCGCAGAUAUGUUCAAAUUGGACUGGACUUUGAUGAGAUAUAAUCUCAUUAUUUGAAUGGGUAGAAAAUGAAUUUGCUAGAACACACAUUUUUAAUGAAAAGAAGUAAUAAAUGUAACUAUUCAACAGAGGAUUGAGCAUCA
B15: chr3:45823315:45826332:-|three_prime_utr|ENSG00000163818|control|control|control (ssRNA)
RNA: GGGAGUUCUACAGUCCGACGAUCUCAGGCAUGUAUUUUGAAAAGCAUUUUGUCAUAUCCCCUCUCCUUAUUUUUCUAAUAUUUAGACUUUGAAUAUUUAGAACUAGAGUUCCUAUUUUCAGCUAGUUGAAAACAGAGAAAACCCAACAGAGGAUUGAGCAUCA
B16: chr17:57972098:57972209:-|3pUTR|ENSG00000136451|unk|FALSE|bound_elsewhere (ssRNA)
RNA: B6 RNA with C25U, C26A, C56U, C57A, C83U, C84A
B17: chr7:152122106:152122213:+|3pUTR|ENSG00000178234|unk|FALSE|unique (ssRNA)
RNA: B11 RNA with C67U, C68A, C76U, C77A, C83U, C84A, C121U, C122A, C135U, C136A

Each binder was assayed against MSI1 full-length (mouse, UniProt Q61474 1-362) (assay: nsRBNS (natural sequence RNA bind-n-seq); RBNS binding buffer (assumed for nsRBNS): 25 mM Tris pH 7.5, 150 mM KCl, 3 mM MgCl2, 0.01% Triton X-100, 500 ug/ml BSA, 20 U/ml SUPERase-In, 4 C; UNK is unkempt and MSI1 is Musashi-1; names of the RNAs are library labels; protein concentration not given here; high values mean tight binding).
MSI1 full-length, sequence (Q61474 whole entry): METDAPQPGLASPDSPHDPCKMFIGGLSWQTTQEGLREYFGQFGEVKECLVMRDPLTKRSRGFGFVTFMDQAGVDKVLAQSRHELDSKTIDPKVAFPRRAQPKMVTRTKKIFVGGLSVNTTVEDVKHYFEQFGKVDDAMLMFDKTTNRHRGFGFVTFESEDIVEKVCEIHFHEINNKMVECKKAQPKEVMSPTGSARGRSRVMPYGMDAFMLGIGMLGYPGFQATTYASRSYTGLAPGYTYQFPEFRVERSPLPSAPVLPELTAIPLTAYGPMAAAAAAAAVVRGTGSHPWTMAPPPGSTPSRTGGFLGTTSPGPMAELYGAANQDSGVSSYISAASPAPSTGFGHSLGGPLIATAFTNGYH

Row | Binder | binding signal
1 | B1 | 0.506 enrichment R
2 | B2 | 0.371 enrichment R
3 | B3 | 0.595 enrichment R
4 | B4 | 0.305 enrichment R
5 | B5 | 0.485 enrichment R
6 | B6 | 0.711 enrichment R
7 | B7 | 0.35 enrichment R
8 | B8 | 16.4 enrichment R
9 | B9 | 41.4 enrichment R
10 | B10 | 1.24 enrichment R
11 | B11 | 1.74 enrichment R
12 | B12 | 0.413 enrichment R
13 | B13 | 1.89 enrichment R
14 | B14 | 2.75 enrichment R
15 | B15 | 5.79 enrichment R
16 | B16 | 29.3 enrichment R
17 | B17 | 20.2 enrichment R
